IL-1B inflam inh – inflammasome signaling inhibition, IL-1 beta readout; THP-1 LPS/ATP IL-1B secretion, AlphaLISA, 16 h; active compounds read low; activity change, % at 57.5 µM; 4.7% of 360,000 active; AID 743279; in the data active = activity change below about -50%; inconclusive = mostly about -30% to -49%
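THP-1 cells pretreated 1 hr with compounds (up to 57.5 uM final), then stimulated with LPS (250 ng/mL final) plus ATP (1.25 mM final); secreted IL-1B measured by AlphaLISA after 16 hr, decreased signal indicating inhibition.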
RORg inh – ROR gamma (mouse) transcription inhibition | P51450 | Drosophila S2 Gal4-RORgamma UAS-luciferase reporter, 20 h | Potency, µM (doses to about 53.6 µM), for the others: at the top dose activity change, negative = inhibition, most hits filed as inhibitors | 5.4% of 310,000 active | AID 2551; also: potency is read from the fitted curve at half-maximal effect; nearly all actives have a fitted effect of over 60% in size
Target sequence (P51450 whole entry, looked up, the tested form may be a part): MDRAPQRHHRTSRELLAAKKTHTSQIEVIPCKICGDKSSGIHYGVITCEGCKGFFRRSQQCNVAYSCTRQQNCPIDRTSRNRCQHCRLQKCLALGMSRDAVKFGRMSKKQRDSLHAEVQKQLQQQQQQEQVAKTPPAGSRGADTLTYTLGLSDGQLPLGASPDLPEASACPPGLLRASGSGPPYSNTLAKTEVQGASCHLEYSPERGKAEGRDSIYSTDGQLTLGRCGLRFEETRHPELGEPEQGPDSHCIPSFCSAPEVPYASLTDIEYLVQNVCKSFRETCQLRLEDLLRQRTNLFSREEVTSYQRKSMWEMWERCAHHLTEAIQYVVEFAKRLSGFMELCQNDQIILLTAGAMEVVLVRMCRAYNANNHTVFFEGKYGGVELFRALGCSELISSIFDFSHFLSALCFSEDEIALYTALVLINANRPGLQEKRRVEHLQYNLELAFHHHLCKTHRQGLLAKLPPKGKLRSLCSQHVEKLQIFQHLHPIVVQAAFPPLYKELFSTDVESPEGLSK
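Luciferase reporter read in Schneider cells carrying Gal4-RORγ (mouse) and UAS-Photinus luciferase; cells given compound 1 h before 700 uM copper sulfate induction, then incubated 20 h at ambient temperature.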
Gal4-VP16 FLuc – counter-screen for ROR gamma inhibitors: Gal4-VP16 reporter; Drosophila S2 Gal4-VP16 UAS-luciferase, luminescence, 20 h; Potency, µM (top dose mostly 53.6 µM), for the others: at the highest dose activity, negative = inhibition, actives largely listed as inhibitors; 3.5% of 310,000 active; AID 2546;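 also: Gal4-VP16 expression switched on by copper sulfate through the metallothionein promoter; potency is read from the fitted curve at half-maximal effect; nearly all actives have a fitted effect of over 50% in size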
TDP1 cell CPT – growth inhibition of DT40 Tdp1-/-;hTDP1 cells with camptothecin (screen for TDP1 inhibitors) | chicken DT40 Tdp1-/-;hTDP1 cells + 20 nM CPT, ATP luminescence, 48 h | Potency, µM (doses to about 46.2 µM), without a hit: at the top dose activity change, negative = growth inhibition, actives largely listed as inhibitors | 12% of 420,000 active; also: potency is read from the fitted curve at half-maximal effect; nearly all actives have a fitted effect of over 55% in size
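Cell growth measured by CellTiter-Glo luminescence after a minimum 48 h, 37 C compound exposure with 20 nM CPT in Tdp1-knockout DT40 cells stably expressing hTDP1, seeded 400/well; qHTS titration format.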
ELG1 repair inh – inhibitors of ELG1-dependent DNA repair in HEK293T cells; HEK293T ELG1-luciferase reporter, luminescence, 16 h; DNA damage induced by 5-fluorouridine; AID 504467; Potency, µM (top dose mostly 46.1 µM), inactives show at the top dose activity change, negative = inhibition, hits mostly inhibitors; 2.3% of 330,000 active; also: potency is read from the fitted curve at half-maximal effect; nearly all actives have a fitted effect of over 55% in size
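Quantitative HTS, concentration-response format. 2,000 cells/well co-treated with 5-fluorouridine and compound, 16 hr in 5% CO2 at 37 °C; ONE-Glo luminescence read after 30 min.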
DT40 TDP1 no CPT – qHTS for Inhibitors of human tyrosyl-DNA phosphodiesterase 1 (TDP1): qHTS in cells in absence of CPT. DT40 Tdp1-/- hTDP1 cells, no CPT, ATP luminescence, 48 h. Potency, µM (doses to about 46.2 µM), for inactives: top-dose activity change, negative = growth inhibition, actives largely listed as inhibitors. 15% of 420,000 active. AID 686978, 2013; also: potency is read from the fitted curve at half-maximal effect; nearly all actives have a fitted effect of over 55% in size
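Compound effects on proliferation are scored in DT40 Tdp1-/-;hTDP1 cells in the absence of CPT. ATP levels (CellTiter-Glo luminescence) are recorded after a ≥48 hr, 37 °C incubation.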
* = called active by the depositor; ? = inconclusive; . = no result given; [ ] = another dose, or the depositor's remark. Rows were chosen to be rich in hits. Some 21% of all compounds tested hit in one or more screens of this group. Unless noted, calls follow the shape of the dose curve; as a rule, active = well fitted curve in the direction sought with a large enough effect; inconclusive = small, poorly fitted or top-dose-only effect, or another doubt; inactive = no such curve, though single readings can be large; an effect the other way counts as inactive or inconclusive. % is scaled to controls: 0 for no effect and ±100 for the full control effect.

SMILES | IL-1B inflam inh | RORg inh | Gal4-VP16 FLuc | TDP1 cell CPT | ELG1 repair inh | DT40 TDP1 no CPT
COCCC(=O)N1CCc2c([nH]c3ccccc23)C1C(C)(C)C (stereo not drawn) | 26 | 0% | 4% | -24% | 4% | -30%
Cc1c(/C=C(\C#N)C(=O)Nc2cccc(Cl)c2)c2ccccc2n1Cc1ccccc1 | . | . | . | ? | . | 5.8µM*
Brc1ccc2nc(-c3ccco3)c(Cc3ccccc3)n2c1 | -22 | . | . | ? | . | ?
Cc1[nH]c2ccc(C(=O)N3CCN(c4ccc(F)cc4)CC3)cc2c1C | 0 | 0% | 6% | ? | -7% | -17%
CC(=O)N1CCC[C@H]1C(=O)N1CCc2c(cnc(C)c2CNC(=O)/C=C/c2cccs2)C1 | . | . | . | -6%[9.04 µM] | . | -3%
N#CC(c1ccccc1)c1cccc(Cl)n1 (stereo not drawn) | -25 | 18% | 1% | -8% | -1% | -24%
Cc1ccc(S(=O)(=O)N2CCC(C(=O)OCC(=O)N3CCCC(C)C3)CC2)cc1C (stereo not drawn) | 18 | . | . | 16% | 2% | -2%
C=CCn1c(SCc2ccc(Cl)cc2)nc2cc(C(=O)N3CCC(C(N)=O)CC3)ccc2c1=O | 1 | 1% | 1% | ? | 8.2µM* | ?
Cc1cccc(NC(=O)c2nc[nH]c2C(=O)N[C@H](C)CO)c1 | -2 | . | . | 4% | . | 3%
Cc1ccc2c(c1)CN(CCNC(=O)c1cccc(Cn3cccn3)c1)CC(C)O2 (stereo not drawn) | . | . | . | 4%[9.04 µM] | . | -1%
CCOc1ccc(CCNC(=O)c2cc3c(C)nccc3[nH]c2=O)cc1OCC | 13 | 24% | -8% | 12µM* | 21µM* | 13µM*
N#CCC1(O)C(=O)N(Cc2ccccc2)c2ccccc21 (stereo not drawn) | 22 | . | . | -16% | . | 1%
O=c1c2ccccc2nc(-c2ccco2)n1/N=C/c1ccccc1O | -16 | 6% | -17% | -15% | -7% | ?
COc1ccc(OCC(=O)N2CCN(c3nnc(-c4ccc(C)cc4)c4ccccc34)CC2)cc1 | -84* | 17% | ? | 16µM* | ? | 16µM*
Cn1c(CSCc2ccc(F)cc2)n[nH]c1=S | 7 | ? | ? | 5% | -12% | -1%
CCOC(=O)C1=CCN(S(=O)(=O)c2ccccc2C(=O)OC)C1c1ccc(Cl)cc1 (stereo not drawn) | -24 | . | . | 21µM* | . | 18µM*
Cc1ccc(-n2nc3c(N4CCC(C(=O)N(C)Cc5ccccc5)CC4)nnc(C)c3c2C)cc1 | . | . | . | -23% | . | -21%
Cn1cnnc1SC/C(O)=C(\C#N)c1nc2ccccc2[nH]1 | 58 | -16% | -6% | -15% | 3% | 19%
COc1cc(C(=O)Nc2ccc(-c3cc(C(F)(F)F)nn3-c3ccccc3)cc2)cc(OC)c1OC | . | . | . | 16µM* | . | 15µM*
COc1ccc(C(=O)NN)cc1 | -2 | ? | -11% | 7% | ? | -15%
COc1ccc(N2C(=O)C(CN3CCCCC3)C2c2ccccc2)cc1 (stereo not drawn) | 16 | 8% | -7%[10 µM] | ? | -2% | 13µM*
CCCCCCNC(=O)CCc1c(C)nc2nc(-c3cc(OC)cc(OC)c3)nn2c1C | . | . | . | ? | . | 16µM*
CCOc1ncccc1C(=O)N1CCN(c2ccc(C(F)(F)F)cn2)CC1 | 28 | ? | -6% | ? | ? | 10µM*
C[C@](N)(Cc1ccc(O)cc1)C(=O)O | . | 0% | -2% | 3% | . | -10%
CC(/C=N/NC(=O)Cn1cnc2ccccc21)=C\c1ccccc1 | -3 | ? | -12% | 23µM* | -19% | ?
SMILES | IL-1B inflam inh | RORg inh | Gal4-VP16 FLuc | TDP1 cell CPT | ELG1 repair inh | DT40 TDP1 no CPT
CCOC(=O)[C@@H]1[C@H]2COc3cc(OC)ccc3[C@H]2N2C(=O)N(c3cccc(F)c3)C(=O)[C@]12C | -4 | . | . | ? | ? | ?
CC1CCCC(C)N1NC(=S)Nc1ccc(OC(F)F)cc1 (stereo not drawn) | 6 | 3.2µM* | 6.3µM* | 21µM* | 1% | ?
COc1ccccc1N1CCN(C(=O)/C=C/c2ccc(C)cc2)CC1 | 8 | 2% | 3% | ? | -3% | 13µM*
CCOC(=O)Nc1cccc(OCC(=O)Nc2ccc3c(c2)CCC3)c1 | 11 | . | . | ? | ? | 23µM*
O=C1c2cc3c(cc2CCC1c1ccc2c(c1)OCO2)OCO3 (stereo not drawn) | -9 | . | . | -26% | . | ?
CS(=O)(=O)N(CC(=O)N1CCN(c2ccccc2F)CC1)C1CCCCC1 | 5 | -1% | 7% | -28% | ? | ?
Cc1cc(=O)oc2cc(OCC3CC(c4ccc(Br)cc4)=NO3)ccc12 (stereo not drawn) | 25 | 35% | ? | ? | 10% | 16µM*
COc1cccc(N2CCN(C(=O)c3c(C)nn(-c4ccccc4)c3C)CC2)c1 | -3 | 11% | -10% | -28% | ? | -24%
CC1=C(C)CS(=O)N(S(=O)(=O)c2ccc(Cl)cc2)C1 (stereo not drawn) | -93* | ? | 6.3µM* | 3.7µM* | 25% | 2.3µM*
COc1ccc(-c2coc3c(C(=O)NCc4ccc(OC)c(OC)c4)cccc23)c(C)c1 | -21 | . | . | 8.2µM* | . | 6.5µM*
Cc1cc(=O)[nH]c(SCC(=O)c2ccccc2)c1C#N | -2 | 6% | -1% | -15% | 15% | -9%
CC(C)CC(=O)Nc1ccc(C(=O)COC(=O)C2=COCCO2)cc1 | 2 | . | . | -11% | 0% | -20%
CC1(C)CCC(C)(C)c2cc(NC(=O)c3ccc(C(=O)O)cc3)ccc21 | . | -24% | -23% | ? | . | ?
COc1ccc(OC)c(Nc2sc(C(=O)c3ccccc3)c(N)c2S(=O)(=O)c2ccccc2)c1 | . | . | . | -5% | . | ?
CCNC(=O)C1CCCN(c2nn3cc(-c4ccc(C)cc4)nc3s2)C1 (stereo not drawn) | . | . | . | 18µM* | . | 23µM*
Cc1ccc(CC(=O)Nc2cccc(C(=O)Nc3c(C)n(C)n(-c4ccccc4)c3=O)c2)cc1C | 23 | . | . | ? | . | ?
NNC(=O)CNC(c1ccccc1)c1cc(Br)ccc1NC(=O)c1cccc(Cl)c1 (stereo not drawn) | -20 | 9% | 3% | ? | -14% | ?
COC(=O)c1nn(-c2ccccc2)nc1-c1nn(-c2ccccc2)nc1C(=O)OC | -8 | 10% | -4% | ? | 0% | 16µM*
COc1ccc(C2CC(c3cccs3)=NN2C(=O)c2ccccc2)cc1OC (stereo not drawn) | -23 | 21% | 1% | 1% | 0% | -22%
Cc1sc2ncnc(NCC(c3ccccc3)N(C)C)c2c1C (stereo not drawn) | ? | -10% | 20% | ? | -3% | ?
O=C(Nc1cccc(O)c1)c1cc2nc(-c3ccc(Br)cc3)cc(C(F)(F)F)n2n1 | . | . | . | -10% | . | -13%
O=C(c1c[nH]c2ccccc12)C(O)C(c1ccccc1)N1CCOCC1 (stereo not drawn) | 19 | 8% | 7% | -20% | 7% | ?
